Pf Dd2 inh: Plasmodium falciparum Dd2 growth inhibition; P. falciparum Dd2 growth, SYBR Green, 72 h; Potency, µM (top dose mostly 28.9 µM), for inactives: at the highest dose activity, negative = inhibition, actives largely listed as inhibitors; 120,000 compounds, 4.3% hits; AID 1347417; active = well fitted inhibition curve with a large enough effect;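 also: plate controls were DMSO vehicle for no effect and reference drug for full effect; nearly all actives have a fitted effect of over 65% in size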
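Infected erythrocytes (Dd2, 0.3% parasitemia, 2.5% hematocrit final) are added to compound in RPMI-1640/Albumax II medium, grown 72 h at 37C in low oxygen, then lysed with saponin/Triton-X containing SYBR Green and read by fluorescence.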
Numbers without * were called inactive; i = inactive; [ ] = another dose, or the depositor's remark. The entries come from a sample that favours hits as a whole. Potency is read from the fitted curve at half-maximal effect.

SMILES | Pf Dd2 inh
COCC(=O)Nc1ccc([C@H]2OCC(=O)N(Cc3scnc3C)[C@@H]2CO)cc1 | 6%[44.1 µM]
CCOc1ccccc1CNC(=O)c1cccn1-c1nnc(N2CCCCC2)s1 | -13%
COc1ccc(NC(=O)c2c(OC)cc(=O)n3c2CCCC3)c(C)c1 | 8%
CCCNC(=O)CN1C(=O)c2c(c3ccccc3n2C)C1c1ccc(OC)cc1 (stereo not given) | 9%
Cc1c(C(=O)N2CCC3(CCCN(C)C3=O)C2)n(C)c2ccc(F)cc12 (stereo not given) | -5%
COc1ccccc1CC(=O)N1CCC2(CC1)N=C(c1ccc(Cl)cc1)NO2 | -35%
COCCO[C@H]1C(=O)N(C2CCN(Cc3c[nH]c4ccccc34)CC2)[C@H]1c1ccncc1 | i
COc1ccc(NC(=O)c2sc3nc(C(F)(F)F)cc(C)c3c2N)cc1OC | -9%
COc1ccccc1C(=O)N1CCC(c2c[nH]c3ccccc23)(c2c[nH]c3ccccc23)CC1 | 3.5µM*
Cc1ccc(Cl)cc1N1CCN(C(=O)CCC(=O)Nc2ccc3nc(N4CCC(C)CC4)cc(C)c3c2)CC1 | 3.5µM*
CCCNC(=O)[C@H]1CCC[C@H]1NC(=O)c1ccc(OC)cc1 | -14%
CC(=O)N1CCC([C@@H]2CN(C3CCN(C(C)=O)CC3)C[C@H]2CO)CC1 | 3%
O=C(c1ccc[n+]([O-])c1)N1CCOC(CC(c2ccccc2)c2ccccc2)C1 (stereo not given) | -23%
Cc1ccc(-n2nc3c(N4CCC(C(=O)NC(C)C)CC4)nnc(C)c3c2C)cc1 | 55%[5.79 µM]
CCSc1nc(-c2ccccc2)nc2c1Cc1c(CO)cnc(C)c1O2 | 11%
O=S1(=O)NCC2(CCN(Cc3ccoc3)CC2)Oc2ncccc21 | -10%
CCc1noc(-c2cn(C3CCN(C(=O)COc4ccc(F)cc4)C3)nn2)n1 (stereo not given) | i
COc1cc(=O)n2c(c1C(=O)NCC1CCOc3ccccc3C1)CCNCC2 (stereo not given) | -5%
CCOc1ccc(CN2CCCC(CCC(=O)Nc3ccccc3F)C2)cc1CO (stereo not given) | i
COc1ccc(CN2C(=O)[C@@H]3C[C@@H](CN3C(=O)c3cnccn3)Oc3ccccc32)cc1 | -26%[44.1 µM]
O=C(NC1CCCN(c2cc(-c3ccc(F)cc3)[nH]n2)C1)c1cccs1 (stereo not given) | -22%
Cc1nc(C(=O)N2CCOc3c(O)cc(-c4cccc(Cl)c4)cc3C2)cs1 | i
O=C(CCC1CCCN(C(=O)Cc2c[nH]c(=O)[nH]c2=O)C1)Nc1ccccc1F (stereo not given) | -20%
Cc1ccc(-c2cn[nH]c2C2CCCN(Cc3cn(CCO)nc3C)C2)cc1 (stereo not given) | i
O=Cc1cccc(-c2ccc(F)cc2F)c1 | -11%[44.1 µM]
SMILES | Pf Dd2 inh
Cc1ccccc1NC(=O)CSc1nc2ccc(NC(=O)c3ccccc3)cc2s1 | 14%
CC(C)NC[C@H]1COCc2nc3cc(C(F)(F)F)ccc3n21 | -3%[44.1 µM]
COc1cc(CNCc2cnn(C)c2C)ccc1OCC(O)CN1CCSCC1 (stereo not given) | -12%
CCC(C)NC(=O)C1COC2(CCN(C(=O)c3ccc(OC)cc3)CC2)N1C(=O)c1ccc(C)cc1 (stereo not given) | -17%
CC(=O)c1ccc(N2CCN(c3ncnc4c3cnn4-c3cc(Cl)ccc3C)CC2)cc1 | 11µM*
Cc1cnc(CC2CCCN(C(=O)Cc3ccccc3)C2)n1C(C)C (stereo not given) | 4.5µM*
COc1ccc(CCNC(=O)C(=O)Nc2ccc(C)c(C)c2)cc1 | 20%
CCC(C(=O)NCc1ccc(OC)c(OC)c1)n1nc(C)c2c(C)n(-c3ccc(C)cc3)nc2c1=O (stereo not given) | 2.8µM*
Cc1ccc2c(=O)cc(C(=O)Nc3sc4c(c3C(=O)NCc3ccco3)CCC4)oc2c1C | 38%
COc1ccc(N2C(=O)CS(=O)(=O)C23C(=O)N(Cc2ccccc2)c2ccccc23)cc1 (stereo not given) | -23%
O=C(c1cccc(Cl)c1)N1CCN(C(=O)c2nnn3c2COC(c2ccc(F)cc2)C3)CC1 (stereo not given) | -1%
Cc1ccc(CNC(=O)c2ccc3c(c2)CNCCO3)cc1 | -6%
CC(C)(C)c1ccc(CSC2=Nc3ccccc3C3=NC(CC(=O)NCc4cccs4)C(=O)N23)cc1 (stereo not given) | i
Cc1ccc(C)c(N2CCN(C(=O)c3cccn4c(=O)c5ccccc5nc34)CC2)c1 | 13µM*
O=C(CCc1nc(-c2cccs2)no1)Nc1ccc([N+](=O)[O-])cc1 | 11µM*
O=C1N[C@@H](Cc2c[nH]c3ccccc23)C(=O)N2CCN(C(=O)c3cccnc3)C[C@@H]12 | 14%[44.1 µM]
O=C(NCCCn1ccnc1)c1ccc(C2CCCNC2)cc1 (stereo not given) | 12%
COCCN1C(=O)CC[C@]2(C(=O)N(C)CCc3ccccn3)CCCC[C@@H]12 | 9%
Cc1nc(N2CCC(NC(=O)c3ccccc3F)CC2)cc(C(F)(F)F)n1 | i
COCC1CCCCN1C(=O)c1ccc2oc(CCc3ccccc3)nc2c1 (stereo not given) | -11%
CCOC(=O)CSc1nc2ccc(NC(=O)c3ccc(C)cc3)cc2s1 | 1%
C[C@]1(CO)[C@H]2Cc3sc(-c4ccsc4)nc3[C@@H](CC(=O)NCc3ccco3)[C@]2(C)CC[C@H]1O | -23%
COCCc1noc([C@@H]2CN(Cc3cccc(OC)n3)C[C@H]2CO)n1 | -21%
O=C1Nc2ccccc2CNC12CCN(CC1CC1)CC2 | 2%[44.1 µM]
COC[C@@H]1CN(C(=O)COc2ccc(Cl)cc2C)C[C@H]1C(N)=O | 1%
SMILES | Pf Dd2 inh
Cc1cccc(N2CCN(C(=O)c3ccc4c(Cl)c5c(nc4c3)CCCC5)CC2)c1C | 11µM*
CCCC1(CO)CCCN(C(=O)CCn2ccc(=O)[nH]c2=O)C1 (stereo not given) | -19%
Cc1ccc(CSc2nc3ccncc3n2Cc2nc(-c3ccccc3C)oc2C)cc1 | 11%
CCOCC1(C)COc2ccc(C(=O)N(C)c3ccccc3)cc2N1 (stereo not given) | i
CC1(C(=O)NC2CCOCC2)CN(Cc2ccccc2)Cc2ccc(Nc3ccccc3)nc21 (stereo not given) | -23%
CC(C)c1ccc(NC(=O)c2cc3n(n2)CC(c2ccc(Cl)cc2)OC3)cc1 (stereo not given) | i
O=C(NCc1ccco1)c1ccc2c(c1)N(Cc1ccc(Cl)cc1)C(=O)c1ccccc1S2(=O)=O | i
CCOc1cccc(CN(C)C(=O)CN2CC3(CCN(C)CC3)CC2=O)c1 | -20%
CC(C)Cc1nn2c(=O)cc(COC(=O)c3ccc(NC(=O)c4cccs4)cc3)nc2s1 | 50%
O=C(Nc1ccc2nc(SCCOc3ccccc3)sc2c1)c1cccs1 | 3.2µM*
Cc1cn2nc(C(=O)N3CCC(NC(=O)Cc4ccc(Cl)cc4)CC3)cc2c(=O)[nH]1 | 2.5µM*
Cc1ccc(C(=O)N2CCCC(n3cc(-c4nc(C5CC5)no4)nn3)C2)s1 (stereo not given) | -7%
CCn1cc(CNC2CC(=O)N(CCc3ccccc3)C2)cn1 (stereo not given) | -20%
CCN1CCCC(c2nc3ccc(C)cc3c(=O)[nH]2)C1 (stereo not given) | -17%[44.1 µM]
O=c1c2nc(-c3ccc(O)c(F)c3)ccc2ncn1-c1ccccc1 | 13µM*
COCCNC(=O)c1ccc(-n2c(-c3ccccc3)cc3c2CCCCC3)cc1 | -21%
COc1cccc(CN2CCCC(c3nc(-c4cnccn4)no3)CCNC(=O)CC2)c1OC (stereo not given) | i
CC(=O)NC1CC2(CCN(C(=O)c3c(C)noc3C)CC2)Oc2ccccc21 (stereo not given) | 9%
CN1C[C@@H](NC(=O)c2ccc3c(c2)OCO3)C[C@H]1c1nc(-c2ccc(Cl)cc2)no1 | 10µM*
COc1ccc(S(=O)(=O)Nc2ccc(C)n(CC(=O)NCc3ccccc3)c2=O)cc1 | -13%
Cc1noc(C)c1-c1cnc(Nc2cc(F)cc(N3CCOCC3)c2)c2c1CCO2 | -6%[44.1 µM]
Cc1cc(OCCN(C)C)c(C)c2c1CC[C@@H]([C@H](C)C(=O)NCc1ccccc1)C2 | -24%[44.1 µM]
